Source: PubChem
p-CIP stab down – p/CIP-EGFP fusion destabilizers, primary screen, fluorescence, F442A cells. Q05BA5. 16 h. decrease of EGFP signal, % at 10 µM. hit rate 0.01% among 290,000. AID 1984, 2009;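 active means EGFP signal decrease of at least 30% at 10 µM or well 3 SD below plate mean, unless failing retest; inactive means the rest, including hits failing retest or dose response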
PHOSPHO1 block – PubChem AID 1565; recombinant PHOSPHO1, absorbance phosphatase assay; inhibition, % at 13.3 µM; hit rate 1.1% among 290,000; in the data active means inhibition above about 60%
Target sequence (Q8TCT1 whole entry, looked up): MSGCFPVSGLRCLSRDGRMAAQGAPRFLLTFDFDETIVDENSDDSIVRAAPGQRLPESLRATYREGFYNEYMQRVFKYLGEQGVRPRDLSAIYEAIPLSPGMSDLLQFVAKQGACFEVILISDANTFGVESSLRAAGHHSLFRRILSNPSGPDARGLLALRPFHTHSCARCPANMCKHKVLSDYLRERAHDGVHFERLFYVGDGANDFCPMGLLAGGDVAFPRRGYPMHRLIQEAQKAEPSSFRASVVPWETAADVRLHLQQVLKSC
UBC9 SUMO inh – inhibitors of in vitro SUMOylation cascade, primary screen, biochemical, HTRF, uHTS | hit rate 0.36% among 290,000 | AID 2006, 2009 | HTRF SUMOylation assay, SAE1/SAE2 + UBC9 | inhibition, % at 35 µM | SUMO-conjugating enzyme UBC9 (Homo sapiens), P63279; in the data active means inhibition above about 50%, passing the limit was not always enough
Target sequence (P63279 whole entry, looked up): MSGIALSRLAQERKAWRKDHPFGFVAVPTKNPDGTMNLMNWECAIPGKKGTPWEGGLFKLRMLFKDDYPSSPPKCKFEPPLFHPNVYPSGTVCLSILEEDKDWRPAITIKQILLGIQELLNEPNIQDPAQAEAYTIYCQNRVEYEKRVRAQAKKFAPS
NadD block – inhibitors of S. aureus NadD, primary screen, biochemical, colorimetric, uHTS; Nicotinate-nucleotide adenylyltransferase NadD (Staphylococcus aureus N315); purified NadD enzyme, colorimetric absorbance read-out; inhibition, % at 20 µM; hit rate 0.78% among 360,000; AID 602399, 2012; in the data active means inhibition above about 26%
* hit, by the source's call; · = no result given. Compounds with a hit are over-represented: about 1.8% of the library has one in this group of screens.

SMILES	p-CIP stab down	PHOSPHO1 block	UBC9 SUMO inh	NadD block
Cc1onc(-c2ccccc2)c1C(=O)N1CCC(C)(C(=O)NS(=O)(=O)C2CC2)C1 (centres undefined)	·	·	·	2
N#CC1=C2N=C(N)c3c(sc4c3CCCCC4)N2C2=C(C(=O)CCC2)C1c1ccccc1 (centres undefined)	-12	70*	-23	25
CCn1c(COc2ccc(Cl)cc2)nnc1SCC(=O)Nc1ccc2c(c1)OCO2	-2	60*	14	-7
CC1CCN(C(c2cccs2)c2nnnn2Cc2ccccc2)CC1 (centres undefined)	-5	1	11	-3
Cc1ccc(-n2c(-c3cnccn3)n[nH]c2=S)c(Br)c1	-13	-109	20	0
Nc1ncnc2c1ncn2[C@@H]1O[C@H](COP(=O)(O)O)[C@@H](O)[C@H]1O	-2	25	62*	5
O=C(O)c1cc2cccc(S(=O)(=O)N3CCCCC3)c2cc1O	4	32	50	-13
S=c1[nH]nc(CSc2nc3ccccc3s2)n1Cc1ccccc1	9	98*	7	-1
COCC(=O)Nc1ccc2c(c1)[C@@H]1C[C@H](CC(=O)OC)O[C@@H](CO)[C@@H]1O2	·	·	·	8
CC(C)c1ccc(NC(=O)C2(C)Cc3c(-c4ccc(C(N)=O)cc4)ccnc3O2)cc1 (centres undefined)	·	·	·	4
Cc1cc2oc(=O)cc(CN3CCCCC3)c2cc1C	1	36	-1	0
CC1(C(=O)NS(=O)(=O)c2cccc(C#N)c2)CCN1C(=O)C/C=C/c1ccccc1 (centres undefined)	·	·	·	-1
O=C(/C=C/c1ccc(OC(F)F)cc1)OCC(=O)N1CCC(c2ccccc2)=N1	·	·	·	-8
Cc1sc2nc(SCC(=O)c3cc(C)n(CC4CCCO4)c3C)n(C(C)C)c(=O)c2c1C (centres undefined)	-17	79*	20	3
COc1ccc(NC(=O)c2csc3c2CCCC3)cc1	1	11	-2	-10
CCn1c(C)cc(/C=C2\NC(=O)N(Cc3ccccc3)C2=O)c1C	-3	70*	0	13
C#CCOCCOCCOCCNc1nc(N2CCN(C(=O)CCCCCCCCCCNC(=O)[C@@H](CCSC)n3cc(CCO)nn3)CC2)nc(N2CCN(C(=O)CCCCCCCCCCNC(=O)[C@H](CCCN=C(N)N)n3cc(C[C@@H](C)CC)nn3)CC2)n1	·	·	·	71*
CCOC(=O)c1c(=O)n(O)c2ccc(C)cc2[n+]1[O-]	3	68*	28	2
COc1ccc(CN2C(=O)CCC2(C)c2nnnn2Cc2ccccc2)cc1 (centres undefined)	·	·	·	-3
O=C(CSc1n[nH]c(=O)[nH]c1=O)Nc1ccc(SC(F)F)cc1	·	·	·	3
C#CCOCCOCCOCCNc1nc(N2CCN(C(=O)CCCCCCCCCCNC(=O)[C@@H](CCC(=O)O)n3cc(CCCCCN)nn3)CC2)nc(N2CCN(C(=O)CCCCCCCCCCNC(=O)[C@H](CCCCN)n3cc(C[C@@H](C)CC)nn3)CC2)n1	·	·	·	36*
CCC(=O)N1N=C(c2c(-c3ccccc3)c3cc(Cl)ccc3[nH]c2=O)CC1c1ccco1 (centres undefined)	-15	3	54*	5
CCN1CCN(Cc2ccc(NC(=O)c3ccc(C)c(NC(=O)c4nccn4C)c3)cc2C(F)(F)F)CC1	-22	34	24	-5
CC1=C(C(=O)N2CCCCCC2)CC(CC(=O)NC2CCCCC2)C(=O)N1CCC1=CCCCC1 (centres undefined)	·	·	·	-1
O=C1N[C@@H](Cc2c[nH]c3ccccc23)C(=O)N[C@H]1Cc1ccccc1	·	·	·	9
SMILES	p-CIP stab down	PHOSPHO1 block	UBC9 SUMO inh	NadD block
CCCCCCCCN1C(=O)[C@H](CC(=O)N2CCCC2)C[C@@]2(C(=O)OCC)CCCC=C12	·	·	·	12
CC1CCN(C2=NN3C(=N)/C(=C\c4ccc(OC(=O)c5ccco5)cc4)C(=O)N=C3S2)CC1	-4	7	15	37*
CCOC(=O)C1(C)CCN1C(=O)c1ccc(OC)c(OC)c1 (centres undefined)	·	·	·	0
CCCN(CCC)Cc1cc(=O)oc2cc(C)c(C)cc12	·	·	·	-2
C=CCn1c(O)c(N=NC(=S)Nc2ccccc2F)c2cc(S(=O)(=O)N3CCOCC3)ccc21	1	-13	-20	38*
O=C(O)CSc1cc(NS(=O)(=O)c2ccc(Cl)cc2)c2ccccc2c1O	-7	-23	77*	4
Cc1ccc(NC(=O)Nc2ccno2)cc1	-9	-6	72*	2
COc1cccc(C(C(=O)NC(C)(C)C)N(CCc2ccccc2)C(=O)CCC(=O)Nc2cc(C)on2)c1OC (centres undefined)	-7	36	-7	7
COc1ccc(/C=N\NC(=O)c2cc(O)c(O)c(O)c2)cc1COc1ccc(C(=O)OCC(C)C)cc1	8	-7	-27	60*
CCCCC(=O)NNC(=S)NC(=O)c1ccc([N+](=O)[O-])cc1	-1	61*	1	4
CCCn1nnc(NC(=S)NC(=O)CC)n1	-8	60*	19	-2
COc1ccc(NC(=O)C(=O)N/N=C\c2ccc(CNC(=O)C(=O)Nc3ccc(C)c(C)c3)o2)c(OC)c1	-4	19	58*	·
CCOc1ccc(NC(=O)CN(C)C(=O)CCN2C(=O)C3CC=CCC3C2=O)cc1OCC (centres undefined)	·	·	·	-6
CC(=O)N1CCN(C(=O)c2cc(C)nc3ccccc23)CC1	3	60*	1	-9
COc1cccc(-c2cccc(-c3nc(C(=O)NCc4ccc(Oc5ccccc5)cc4)cc4c3[C@H](CCO)N(S(=O)C(C)(C)C)C4)c2)c1 (some centres undefined)	·	·	·	31*
Cc1ccccc1OCC(=O)Nc1ccc(NC(=O)c2ccco2)cc1	-2	67*	12	-8
CC(C)C[C@@H]1COc2cccc(N3CCC[C@@H]3CO)c2S(=O)(=O)N1	·	·	·	-4
CC1=C(C(=O)Nc2ccccc2)C(c2ccncc2)C(C#N)=C(SCC(=O)Nc2ccccc2)N1 (centres undefined)	3	71*	-2	10
CN(C)c1ccc(C(=S)N2CCOCC2)cc1Br	7	101*	12	-6
COc1cccc(-c2cc(CNC(=O)[C@H]3O[C@@H](n4cnc5c(N)ncnc54)[C@H](O)[C@@H]3O)no2)c1	·	·	·	-1
O=C1c2ccccc2C(=O)N1c1cccc2cccnc12	-24	-7	74*	-6
Cc1ccc(-n2cccc2C(=O)NS(=O)(=O)c2ccc(C)cc2)cc1	-11	8	14	-1
CN1C(=S)SC(N(O)C(=O)Nc2ccccc2)C1(C)C (centres undefined)	8	14	-7	4
CCOC(=O)CSc1nc2ccc(N)cc2s1	-10	83*	20	-2
CC1(c2ccccc2)CC(C)(C)N2C(=O)C3(C(C#N)=C(N)Oc4cc(O)ccc43)c3cccc1c32 (centres undefined)	0	3	-32	5
SMILES	p-CIP stab down	PHOSPHO1 block	UBC9 SUMO inh	NadD block
CCOC(=O)[C@]12CCC=C1N(Cc1cccc3ccccc13)C(=O)[C@H](CC(=O)NCc1ccc(C)o1)C2	·	·	·	-3
NC(=S)Nc1cccc2cc3ccccc3cc12	-51	97*	18	8
Cc1ccc(-c2nc(S(=O)(=O)c3ccc(C)cc3)c(SCC(N)=O)o2)cc1	-16	9	8	-2
S=c1[nH]nc(C2CC2)n1Cc1ccco1	3	81*	8	-2
Cc1cc(OCC(=O)Nc2ccc(N3CCN(C(=O)c4ccco4)CC3)cc2)cc(C)c1Cl	2	73*	-3	3
C#CCOCCOCCOCCNc1nc(N2CCN(C(=O)CCCCCCCCCCNC(=O)[C@H](CCCCN)n3cc(C[C@@H](C)CC)nn3)CC2)nc(N2CCN(C(=O)CCCCCCCCCCNC(=O)[C@@H]([C@H](C)O)n3cc(C)nn3)CC2)n1	·	·	·	43*
Cc1ccc(NC(=O)Nc2nnc(-c3ccncc3)s2)cc1C	-13	-15	73*	6
